Sampled rows, rich in hits. Any-hit rate of the full collection: about 1.6%.
PABP FP inh: blocks human PABP binding to poly(A) RNA; inhibition, % at 35 µM; 1% of 290,000 active; fluorescence polarization;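 further: calls also rest on retests at 20 µM and on dose response follow-up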
eIF4H inh: inhibitors of RNA binding by human eIF4H; eIF4H fluorescence polarization binding assay; inhibition, % at 35 µM; 0.94% of 290,000 active; AID 2012;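 further: calls also rest on retests at 20 µM and on dose response follow-up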
PERK inhibitor: blocks human PERK kinase; CHO PERK-DD fusion, SEAP luminescence translation reporter; inhibition, % at 5.6 µM; 0.17% of 220,000 active; AID 1416;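 active means inhibition above the mean inhibition of all tested compounds plus 3 SD, set separately per screening campaign, cut at about 2.9% in these data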;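 further: PERK kinase domain activated by AP20187 dimerizer at 100 nM; 0% = DMSO with dimerizer and 100% = rapamycin at 8.4 µM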
eIF4E 4G PPI: blocks eIF4E binding to eIF4G. P63073+Q04637. inhibition, % at 21.7 µM. 0.37% of 220,000 active. TR-FRET eIF4E-eIF4GI(517-606) binding, 2 h. AID 782;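 active means inhibition above about 30%, limit read from the data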;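 further: 0% = full FRET control wells and 100% = background wells lacking eIF4GI fragment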
PABP1 MLLE inh: inhibitors of microRNA-mediated deadenylation, human PABP1 MLLE binding; GST-MLLE / FITC-PAM2 fluorescence polarization; 0.36% of 360,000 active; inhibition, % at 20 µM; P11940; in the data active means inhibition above about 35%, passing the limit was not always enough;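 further: plate controls were DMSO wells with GST-MLLE for no effect and wells lacking GST-MLLE protein for full effect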
* hit, by the source's call; i = inactive; ? = inconclusive; . = not tested or not shown; + = active, no number; ! = not active in a repeat; [ ] = remark or other dose. Unless noted, how the calls were made is not given here.

SMILES | PABP FP inh | eIF4H inh | PERK inhibitor | eIF4E 4G PPI | PABP1 MLLE inh
CCCn1cnc2sc(CC)cc2c1=O | 6.8 | 57.5* | 1.2 | 3.9 | 3.8
CC(C)(C)NC(=O)c1cccc(NC(=O)CSc2ccc(Cl)cc2)c1 | -19.1 | -3.1 | 0.9 | 2.2 | 14.7
CCCN1C(=O)/C(=C\C=C2\N(CC)c3ccccc3C2(C)C)SC1=S | ? | ? | 0.6 | 0.8 | i
O=C(O/N=C1\C(=O)N(c2ccccc2)c2ccccc21)C1CC1 | 80.6 | + | 0.4 | 0.9 | -2.0
COc1ccc(-n2cnnc2SCC(=O)Nc2cc(C)on2)cc1 | 17.9* | 63.4* | 0.2 | -1.8 | -6.2
CN(C)S(=O)(=O)c1ccc(N2CCCC2)c(C(=O)Nc2nc3ccccc3s2)c1 | 62.2 | -2.0 | -0.8 | 1.9 | -11.0
O=C(O)c1ccc(/C=N/NC(=O)c2cc(-c3ccc4c5c(cccc35)CC4)n[nH]2)cc1 | -7.3 | 35.0 | 0.8 | 8.1 | -3.1
Cc1cccc(-n2nnnc2SCC(=O)c2cc(C)n(Cc3ccco3)c2C)c1 | 29.4 | 58.1* | -0.3 | -3.2 | -93.0
CCCCN(C)S(=O)(=O)c1ccc(C(=O)Nc2nnc(C3=COCCO3)o2)cc1 | -8.8 | 22.4 | 0.3 | -3.7 | 2.2
Cc1ccc(/C=C/C(=O)OCC(=O)NCCN2C(=O)CSC2=O)cc1 | -14.1 | -7.2 | 1.0 | 0.9 | -2.0
O=C1/C(=C\c2ccco2)SC(=S)N1C1CCS(=O)(=O)C1 (stereo not drawn) | 72.9* | 93.5* | -0.9 | 6.3 | 18.5
CCOC(=O)C(=O)N/N=C/c1ccco1 | 64.7* | 93.5* | 1.5 | 7.0 | -5.7
O=C(O)c1ccc2nc(-c3ccco3)c(-c3ccco3)nc2c1 | 90.3* | 98.2* | 1.9 | 11.6 | 50.4*
O=[n+]1c2c(n([O-])c3cc(Br)ccc31)CCCC2 | -0.4 | -0.6 | 0.1 | 3.5 | -1.9
CCOC(=O)C1(CCOc2ccccc2)CCN(Cc2ccc(OC)cc2)CC1 | . | . | . | . | 0.1
O=C(NNS(=O)(=O)c1ccc([N+](=O)[O-])cc1)C(=O)Nc1cccc(C(=O)O)c1 | 8.7 | 59.8* | . | . | 33.1
COc1cc2c(cc1OC)CN(C(=O)COc1ccc(C#N)cc1)CC2 | 64.0* | 6.8* | -0.4 | -5.8 | 12.8
Oc1c(Br)cc(Br)c(/C=N/n2c(-c3ccccc3)n[nH]c2=S)c1Br | 66.1* | 43.9* | . | . | 14.4
O=C(c1ccccc1)N1CC(COc2ccccc2)OC(c2cccnc2)O1 (stereo not drawn) | 76.8* | 63.3* | 0.5 | -1.5 | -7.2
CCN(CC)c1ccc(N=Cc2ccc([N+](=O)[O-])o2)cc1 | 1.4* | 71.5* | -0.2 | 14.5 | -16.9
CCn1c(C)nc2cc(C(=O)N/N=C/c3ccc(O)c(O)c3O)ccc21 | ? | ? | 1.6 | 77.9* | 24.8
CCOC(=O)c1c(Nc2ccc(Cl)cc2)sc(/C=C2\C=Nc3ccccc32)c1O | 115.3* | ? | -1.3 | -24.8 | -55.0
O=C(N/N=C/c1ccc([N+](=O)[O-])o1)c1ccccc1NS(=O)(=O)c1cccs1 | 46.6* | 76.2 | 2.1 | -1.6 | -2.1
Cc1ccc(N2NC(=O)/C(=C/c3ccc(-c4ccc(Cl)c(C(=O)O)c4)o3)C2=O)cc1 | 31.0 | 45.5 | -0.2 | 10.7 | 1.1
O=C(N/N=C/C=C\c1ccco1)c1ccccn1 | 43.7* | 74.6* | -0.3 | -2.5 | 4.5
SMILES | PABP FP inh | eIF4H inh | PERK inhibitor | eIF4E 4G PPI | PABP1 MLLE inh
O=C(c1cc2c(=O)oc3ccccc3c2s1)N1CCOCC1 | -4.3 | 3.3 | 0.8 | 3.3 | -1.0
Cc1ccnc(NC(=O)/C=C/c2cccs2)c1 | 1.6 | -2.2 | 0.8 | 7.5 | 4.1
Oc1ccc2ccccc2c1C=Nc1ccccc1Br | 5.1 | -3.5 | . | . | -87.0
O=C(CN1CCCC1c1ccc2c(c1)OCCO2)NC(=O)Nc1ccccc1F (stereo not drawn) | . | . | . | . | -1.6
COc1ccc(S(=O)(=O)N2CCc3ccccc32)cc1C(=O)N1CCC(C)CC1 | . | . | . | . | -1.9
CCOc1cc(S(=O)(=O)Nc2ccc(Cl)cn2)ccc1Cl | -4.0 | 1.3 | 0.5 | -3.4 | -15.8
CC12CC3(C)CC(C)(C1)CC(C(=O)NC(=S)NC(C)(C)C)(C2)C3 | -0.1 | -0.8 | 0.2 | -4.9 | 42.6*
N#Cc1ccccc1Cn1cc(/C=C/[N+](=O)[O-])c2ccccc21 | 4.9 | -1.7 | 0.1 | 3.0 | -19.3
COc1ccc(/C=N/N=C2/NC(=O)C(CC(=O)NC(N)=O)S2)cc1 (stereo not drawn) | 8.5 | 0.2 | 0.7 | -1.1 | -0.8
COC/C=C/C1=CC2=CC(=O)C(C)(OC(=O)c3cnc4ccccc4n3)C(=O)C2=CN1c1ccc(OC)cc1 (stereo not drawn) | . | . | . | . | 5.0
COC(CNC(=O)CSCc1nc(-c2ccc(SC)cc2)oc1C)OC | -13.9 | -7.6 | 1.4 | 3.2 | 10.5
Cn1c(=O)c2c(ncn2CC(=O)Nc2cccc(S(=O)(=O)Nc3ccccc3F)c2)n(C)c1=O | 5.0 | -13.5 | 0.9 | -0.2 | 45.4*
